Sampled rows, rich in hits. Any-hit rate of the full collection: about 2.4%.
SENP8 block-1: inhibitors of human SENP8 protease | Q96LD8 | recombinant SENP8, Nedd8 substrate fluorescence | inhibition, % at 20 µM | 0.64% of 360,000 active; in the data active = inhibition mostly above about 40%, no sharp cut-off; inactive = mostly below about 27%
SENP6 inh: inhibitors of human SENP6 protease | inhibition, % at 10 µM | Recombinant SENP6 catalytic domain, aminoluciferin luminescence | 1.8% of 330,000 active | AID 2599 | Q9GZR1;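 active = inhibition above about 50% at the single tested dose, limit read from the data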;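 also: plate controls were DMSO wells with enzyme for no effect and DMSO wells lacking enzyme for full effect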
Target sequence (Q9GZR1 628-1112 limits assumed): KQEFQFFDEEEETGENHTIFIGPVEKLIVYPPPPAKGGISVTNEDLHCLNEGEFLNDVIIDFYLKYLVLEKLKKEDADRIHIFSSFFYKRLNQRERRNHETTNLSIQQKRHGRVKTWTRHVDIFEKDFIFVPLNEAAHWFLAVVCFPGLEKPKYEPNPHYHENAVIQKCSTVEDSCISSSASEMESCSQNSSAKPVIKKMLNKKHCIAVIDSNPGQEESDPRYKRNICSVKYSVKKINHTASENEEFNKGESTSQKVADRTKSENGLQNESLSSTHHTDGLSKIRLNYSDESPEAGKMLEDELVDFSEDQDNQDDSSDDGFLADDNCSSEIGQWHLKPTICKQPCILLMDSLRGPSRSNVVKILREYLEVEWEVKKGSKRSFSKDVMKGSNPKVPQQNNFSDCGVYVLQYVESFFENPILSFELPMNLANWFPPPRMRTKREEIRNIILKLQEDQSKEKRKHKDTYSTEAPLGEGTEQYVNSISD
SENP8 block-2: blocks the human protease SENP8; Q96LD8; purified SENP8, Z-RLRGG-aminoluciferin cleavage, luminescence; inhibition, % at 10 µM; 1.2% of 330,000 active; AID 2540; in the data active = inhibition above about 50%
SENP7 block: blocks the human protease SENP7 | Q9BQF6 | inhibition, % at 5 µM | recombinant SENP7, Z-RLRGG-aminoluciferin luminescence, 40 min | 1.5% of 330,000 active;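 active = inhibition above about 50% at the single test dose, limit read from the data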;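 also: plate controls were DMSO with enzyme for no effect and no enzyme buffer wells for full effect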
Platelet DG rel: modulates dense granule release in human platelets; human platelet-rich plasma, SFLLRN dense granule ATP release, luminescence; inhibition, %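 (compounds screened at 7.5 µM in platelet-rich plasma)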; 0.22% of 300,000 active; AID 1663;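 active = mean replicate score, as percent of positive control, at or above 50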
SENP8 confirm: confirmation of human SENP8 protease inhibitors. shares compounds with SENP7 block. Recombinant SENP8, Z-RLRGG-aminoluciferin luminescence, 60 min. inhibition, % at 12.5 µM. 40% of 6,200 active;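 active = mean inhibition across replicates above about 50%, limit read from the data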
SENP6 conf: human SENP6 inhibition, confirmed | shares compounds with SENP7 block | recombinant SENP6, Z-RLRGG-aminoluciferin luminescence | inhibition, % at 12.5 µM | 58% of 6,200 active
SENP7 confirm: human SENP7 inhibition, confirmed; shares compounds with SENP7 block; recombinant SENP7, Z-RLRGG-aminoluciferin luminescence, 40 min; inhibition, % at 12.5 µM; 69% of 6,200 active
Casp3 SENP sel: inhibits human caspase-3 in SENP selectivity test; inhibition, % at 12.5 µM; 60% of 6,200 active; shares compounds with SENP7 block; purified caspase-3, Z-DEVD-aminoluciferin luminescence, 60 min; AID 488918;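 active = mean inhibition above about 50%, limit read from the data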;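 also: plate controls were enzyme with DMSO for no effect and wells without caspase-3 for full effect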
SENP luc ctr: interferes with luciferase luminescence in SENP counter-screen; shares compounds with SENP7 block; Pre-incubated SENP8/Z-RLRGG-aminoluciferin, luciferase luminescence interference; inhibition, % at 12.5 µM; 39% of 6,200 active;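 active = mean inhibition above about 50% when retested at one dose, limit read from the data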;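 also: plate controls were DMSO wells with completed reaction for no effect and substrate without enzyme for full effect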
* = called active by the depositor; ? = inconclusive; nt = no result shown.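 The calls were made as follows, unless noted: active = mean inhibition above about 50% in the one-dose retest (limit read from the data); inactive = the rest.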

SMILES	SENP8 block-1	SENP6 inh	SENP8 block-2	SENP7 block	Platelet DG rel	SENP8 confirm	SENP6 conf	SENP7 confirm	Casp3 SENP sel	SENP luc ctr
CC(C)(C)C(=O)OCc1nc(-c2ccc3c(c2)OCCO3)cs1	14	89*	86*	88*	13	90*	90*	71*	77*	59*
O=C(NC1=NCCS1)c1ccccc1Cl	17	-8	0	-6	-1	nt	nt	nt	nt	nt
O=C(O)c1ccc(-c2noc(-c3cccc(C(F)(F)F)c3)n2)cc1	13	58*	41	4	4	54*	56*	80*	56*	54*
COc1cc(SC)ccc1C(=O)Nc1ccc2c(c1)OCCO2	3	79*	63*	81*	4	80*	81*	95*	75*	64*
CSc1ccc(C(=O)/C=C/c2ccc(N)cc2)cc1	11	71*	28	56*	20	83*	65*	87*	40	88*
O=C(Nc1ccccc1Cl)OCC#CCOC(=O)Nc1ccccc1Cl	10	nt	nt	nt	nt	nt	nt	nt	nt	nt
CC(=O)N(/N=C1\Sc2ccccc2C1=O)c1ccc(C)cc1C	-53	87*	83*	70*	24	6	65*	38	15	-1
C=C(Cl)COc1ccc2c(CCCC)cc(=O)oc2c1	-129	-12	-10	-2	-4	nt	nt	nt	nt	nt
Cc1cccc(/C(N)=N/OC(=O)c2ccc(Br)o2)c1	12	80*	70*	78*	5	53*	77*	94*	86*	31
Oc1ccccc1/C=N/NC(=S)NC1CC2CC1C1C=CCC21 (stereo not given)	-72	25	17	1	-4	nt	nt	nt	nt	nt
COc1ccc(C(=O)NC2CCN(C(=S)NCc3ccco3)CC2)cc1	13	-11	-3	60*	8	-1	4	11	6	1
CC(C)(C)[C@H]1COC(=O)CCCC/C=C\C[C@H](CC(=O)NCCO)C(=O)N1	15	-25	-4	-3	nt	nt	nt	nt	nt	nt
COc1ccc(-c2cn3cc(C)ccc3n2)cc1F	-408	77*	69*	78*	5	11	74*	90*	80*	32
CN(C)c1ccc(/C=C/C(=O)c2ccccc2O)cc1	14	92*	86*	89*	8	18	27	14	8	-2
CCCS(=O)(=O)c1cnc(C2COc3ccccc3O2)nc1N (stereo not given)	13	93*	87*	94*	66*	82*	92*	100*	96*	17
Cc1c(N2CCCC2)cc2c(c1NC(=O)c1ccccc1Cl)C(C)(C)CC2(C)C	-9	-24	0	-7	11	nt	nt	nt	nt	nt
COc1cccc(/C=C2\CCC(C3CCCC3)C2=O)c1 (stereo not given)	12	50*	40	21	12	48	48	66*	34	26
Cc1cc(/C=c2/sc3nc4ccccc4n3c2=O)c(C)n1-c1ccccn1	-80	79*	91*	6	35	32	54*	29	64*	2
O=Cc1ccc(OC(=O)/C=C/c2ccccc2)cc1	15	-36	-36	-17	0	nt	nt	nt	nt	nt
Cc1cc(/N=C/N(C)C)on1	12	-2	6	7	1	nt	nt	nt	nt	nt
Brc1c(-c2ccccc2)nc2n1Cc1ccccc1-2	18	75*	51*	47	0	6	65*	72*	42	16
CCOC(=O)c1ccc(Cn2c(-c3ccccc3)nnc2-c2ccccc2)o1	3	-9	-14	6	-1	nt	nt	nt	nt	nt
COc1cccc(C(N)c2nc(-c3cc(F)cc(F)c3)cs2)c1 (stereo not given)	-5	nt	nt	nt	nt	nt	nt	nt	nt	nt
O=C(O)COc1ccc(/C=C/c2nc(-c3ccccc3O)n[nH]2)cc1	-50	87*	67*	69*	0	84*	82*	96*	71*	83*
COc1ccc2c(C#N)c3ccccn3c2c1	-391	50*	10	21	-7	26	52*	-1	4	-1
SMILES	SENP8 block-1	SENP6 inh	SENP8 block-2	SENP7 block	Platelet DG rel	SENP8 confirm	SENP6 conf	SENP7 confirm	Casp3 SENP sel	SENP luc ctr
COC(=O)c1sc(NC(=O)c2c(OC)cccc2OC)c(C#N)c1C	-287	3	3	8	0	nt	nt	nt	nt	nt
CCCc1ccc(-c2ccc(F)c(N)c2)nc1	-7	95*	94*	96*	?	94*	97*	103*	97*	96*
CC1CN(C(=O)CCNC(=O)c2ccccc2Cl)CC(C)O1 (stereo not given)	18	-26	-2	-10	-35	nt	nt	nt	nt	nt
Cc1ccccc1-c1nnc(-c2ccc(Br)cc2)o1	2	75*	33	67*	-2	14	13	22	30	7
COc1ccc2oc(C(=O)Nc3nc(C)cs3)c(C)c2c1	-348	46	43	61*	nt	17	37	72*	55*	34
COCCNCC(=O)Nc1nc(C)cs1	0	nt	nt	nt	nt	nt	nt	nt	nt	nt
Cc1ccc(C(=O)OCC(=O)c2ccc(Cl)s2)s1	25	54*	30	24	2	52*	46	80*	40	28
Cc1ccc(N2C(SCC(=O)O)=NC(=Nc3cccc(C)c3)C23CCCC3)cc1	13	0	7	0	3	nt	nt	nt	nt	nt
O=C1NC(=Nc2ccccc2Cl)S/C1=C\c1cccc([N+](=O)[O-])c1O	48*	93*	86*	9	3	90*	92*	79*	52*	81*
Cc1ccc([C@H]2N[C@]3(CCCN(Cc4ccc(F)cc4)C3=O)[C@H]3C(=O)N(C)C(=O)[C@@H]23)cc1	9	nt	nt	nt	nt	nt	nt	nt	nt	nt
Cc1cccc(-c2noc(-c3ccc4c(c3)OCO4)n2)c1	-10	82*	70*	101*	20	4	38	47	37	30
O=C(Nc1cccs1)Nc1ccc(Br)cc1F	4	64*	11	13	-3	22	22	61*	23	22
CCOC(=O)CNC(=O)CSc1ncnc2c1cnn2-c1ccccc1	-66	35	17	20	-1	nt	nt	nt	nt	nt
Cc1cccc(/C=C\c2nc3ccccc3c(=O)[nH]2)c1	-80	89*	80*	99*	-10	55*	49	54*	74*	10
O=C(NNC(=O)c1ccccc1F)c1ccc(Cl)c(S(=O)(=O)N2CCOCC2)c1	6	-8	14	12	nt	nt	nt	nt	nt	nt
CCCc1noc(-c2ccc(-c3ccccc3)cc2)n1	16	41	50*	68*	6	26	40	55*	50*	30
COc1ccc(OC)c(-n2nnnc2SCC(=O)Nc2ccc(C(=O)N3CCCCC3)cc2)c1	7	-11	5	57*	-15	7	6	1	-4	-3
CC(=O)N(C)c1ccc(NC(=O)/C=C/c2ccccc2Cl)cc1	22	-4	-7	2	2	nt	nt	nt	nt	nt
